Test results reported in PubChem BioAssay (NCATS).
Inconclusive results are not listed. Calls of active or inactive are those of the source. Unless noted, calls come from the whole dose curve; as a rule, active = well fitted curve in the direction sought with a large enough effect; inconclusive = small, poorly fitted or top-dose-only effect, or another doubt; inactive = no such curve, though single readings can be large; an effect the other way counts as inactive or inconclusive.

Tests used:
[1] = Cell Viability - BJ (AID 421; calls by dose curve;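 note: potency is the fitted concentration of half-maximal effect; cells exposed to compound for 40 hours at 37 °C before readout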); details: BJ fibroblast viability, qHTS
How it was run: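 Normal human BJ foreskin fibroblasts, 1500/well in complete medium, treated 40 hr at 37 °C. Cellular ATP by CellTiter-Glo luminescence; normalized to DMSO and 100 uM tamoxifen, AC50 from Hill fit.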

[2] = Cell Viability - Jurkat (AID 426;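 active = dose-dependent loss of cell ATP signal giving a full or clear fitted curve, ranked by lower potency value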; note: potency is the fitted concentration of half-maximal effect); details: qHTS
How it was run: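 Cells of the human T-cell leukemia line Jurkat (E6-1) are seeded at 5000 per well, treated with compound across a concentration range for 40 hours at 37 °C, then lysed with CellTiter-Glo; luminescence reports ATP.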

[3] = Cell Viability - Hek293 (AID 427;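 active = compounds whose dose-response curve shows a full or clear partial loss of cell viability, called from curve shape rather than a numeric limit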;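 note: potency is the fitted concentration of half-maximal effect; cells exposed to compound for 40 hours at 37 °C before reading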); details: qHTS
How it was run: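 HEK293 cells in complete medium were exposed to compound for 40 hr at 37 °C, then cellular ATP was read by CellTiter-Glo luminescence. Data were normalized to DMSO (basal) and 100 uM tamoxifen (100% inhibition), and AC50 came from Hill fits.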

[4] = Cell Viability - HepG2 (AID 433; calls by dose curve;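 note: potency is the fitted concentration of half-maximal effect; potency for ATP loss meaning cytotoxicity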); details: qHTS
How it was run: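 Read-out is luciferase-based quantitation of cellular ATP as a measure of viable HepG2 cells after 40 h treatment at 37 °C. Signal decrease is scaled between DMSO-only and 100 uM tamoxifen controls, with AC50 fitted by the Hill equation.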

[5] = Cell Viability - MRC5 (AID 434; calls by dose curve;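 note: potency is the fitted concentration of half-maximal effect; potency reflects cytotoxicity seen as loss of intracellular ATP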); details: MRC5 lung fibroblast viability, qHTS
How it was run: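 ATP luminescence read-out (CellTiter-Glo, 20 min RT) after 40 hr, 37 °C compound exposure of 1500 MRC5 cells/well. Data normalized to DMSO (basal) and 100 uM tamoxifen (100% inhibition); AC50 from standard Hill equation.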

[6] = Cell Viability - SK-N-SH (AID 435; calls by dose curve;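 note: potency is the fitted concentration of half-maximal effect; compound exposure lasted 40 h at 37 °C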); details: SK-N-SH neuroblastoma cell viability qHTS
How it was run: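 Luminescent ATP signal served as the viability read-out after 40 hours of compound treatment of human neuroblastoma SK-N-SH cells. Concentration-response data, scaled between DMSO and 100 uM tamoxifen, gave AC50 values by standard Hill modeling.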

[7] = molecular target: Mitogen-activated protein kinase 10 (Mus musculus) (UniProt Q61831); test: JNK3 AlphaScreen Assay (AID 530; active = well fitted curve in either direction with a large enough effect, not every such curve was filed as active;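 note: kinase came from lysate of stimulated human HepG2 cells; signal reports phosphorylation of biotinylated GST-cJun 1-79 at Ser73 with 10 µM ATP; % is set by controls: 0 for no effect and ±100 for the full control effect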)
How it was run: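 Activity was read by AlphaScreen after JNK3-containing HepG2 lysate (cytokine pre-activated) phosphorylated biotinylated GST-cJun with 10 uM ATP at room temperature. Phospho-Ser73 cJun antibody with Protein-A acceptor beads provided detection.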

[8] = Cell Viability - N2a (AID 540); details: N2a mouse neuroblastoma cell viability; activity change, negative = cytotoxicity: at 92.2 µM (top of the series);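 note: plate controls were DMSO alone for no effect and tamoxifen control for full effect; nearly all actives have a fitted effect of over 45% in size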
How it was run: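 Cytotoxicity was scored as loss of cellular ATP in N2a cells, a mouse neuroblastoma line. Compounds are applied in a qHTS concentration series for 40 hr at 37 °C.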

[9] = Cell Viability - NIH 3T3 (AID 541); details: NIH 3T3 cell viability, qHTS; activity change, negative = cytotoxicity: at 92.2 µM (top of the series);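 note: plate controls were DMSO alone for no effect and tamoxifen positive control for full effect; nearly all actives have a fitted effect of over 25% in size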
How it was run: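 Cells seeded at 1000/well, rested 5 hr at 37 °C, then dosed and incubated 40 hr at 37 °C. CellTiter-Glo added, 20 min room temperature, luminescence read. AC50 by Hill fit.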

[10] = Cell Viability - HUV-EC-C (AID 542); note: % is set by controls: 0 for no effect and ±100 for the full control effect; nearly all actives have a fitted effect of over 35% in size
How it was run: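 Cells were seeded at 1000 per well and incubated 5 hr at 37 °C before compound addition. After 40 hr at 37 °C, CellTiter-Glo reagent was added for 20 min and luminescence read. AC50 values came from Hill-equation modelling.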

[11] = Cell Viability - H-4-II-E (AID 543); note: % is set by controls: 0 for no effect and ±100 for the full control effect; nearly all actives have a fitted effect of over 35% in size
How it was run: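 Cells seeded at 1500 per well and rested 5 hr; compounds added; 40 hr incubation at 37 °C; CellTiter-Glo added, 20 min at room temperature; luminescence read. Hill-equation fits gave AC50.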

[12] = Cell Viability - SH-SY5Y (AID 544); details: SH-SY5Y neuroblastoma cell viability; viability change, negative = cytotoxic: at 92.2 µM (top of the series); note: nearly all actives have a fitted effect of over 55% in size
How it was run: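 Cells were plated at 1500 per well and allowed 5 hr at 37 °C. Compounds were added across a concentration range and incubated 40 hr at 37 °C. CellTiter-Glo was added for 20 min at room temperature before luminescence reading.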

[13] = Cell Viability - Renal Proximal Tubule (AID 545); details: renal proximal tubule cells viability, primary cells of rat origin; activity change, negative = cytotoxicity: at 91.7 µM (top of the series); note: nearly all actives have a fitted effect of over 40% in size
How it was run: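 Luminescent ATP signal (CellTiter-Glo) served as the viability read-out after 40 hr compound exposure of freshly isolated rat proximal tubule cells at 37 °C. Concentration-dependent ATP loss was fitted with the Hill equation to give AC50.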

[14] = Cell Viability - Mesenchymal (AID 546); details: mesenchymal cells viability, qHTS; activity change, negative = cytotoxicity: at 91.7 µM (top of the series);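 note: cells exposed to compound for 40 hours before reading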
How it was run: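 Human renal mesenchymal cells (glomerulus-derived), 1000 cells/well, 5 hr 37 °C pre-incubation; compound 40 hr, 37 °C; CellTiter-Glo, 20 min RT; luminescence; AC50 via Hill equation.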

[15] = Cellular Toxicity (caspase-3) HepG2 (AID 654);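 note: cells exposed to compound for 16 hours before reading; 0% = DMSO alone and 100% = caspase signal from 100 µM tamoxifen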
How it was run: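 Caspase 3/7 activation in HepG2 is measured as rising luminescence after a 16 hr treatment at 37 °C. Values are scaled between DMSO basal and 100 uM tamoxifen, and AC50 is fitted with the Hill equation.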

[16] = Cellular Toxicity (caspase-3) Jurkat (AID 655); details: Jurkat caspase-3 activation, luminescence; caspase-3 activation: at 92.2 µM (top of the series), DMSO = 0%, tamoxifen = 100%;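 note: cells exposed to compound for 16 h at 37 °C before reading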
How it was run: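 5000 Jurkat cells/well; compound 16 hr, 37 °C; Caspase-Glo 3/7 added, 20 min RT; luminescence read. Norm: DMSO = 0%, tamoxifen 100 uM = 100%. AC50, Hill model.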

[17] = Cellular Toxicity (caspase-3) HUV-EC-C (AID 656)
How it was run: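 qHTS; HUV-EC-C, 1000 cells/well; 5 hr settle, 16 hr cmpd, 37°C; Caspase-Glo 3/7, 20 min RT; luminescence. Norm: DMSO = 0%, tamoxifen 100 uM = 100%. Hill-fit AC50.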

[18] = Cellular Toxicity (caspase-3) BJ (AID 658); details: Potency: caspase-3 activation;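 note: cells exposed to compound for 16 hours; 0% = DMSO basal and 100% = 10 µM staurosporine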
How it was run: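 qHTS, BJ fibroblasts, 1000 cells/well; 5 hr preincubation, 16 hr compound, 37 °C; Caspase-Glo 3/7 reagent, 1 hr RT; luminescence. DMSO = 0%, 10 uM staurosporine = 100%. Hill-equation AC50.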

[19] = Cellular Toxicity (caspase-3) MRC-5 (AID 659);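 note: 0% = DMSO basal and 100% = 10 µM staurosporine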
How it was run: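 MRC-5 fibroblasts, 1500/well; 16 h cpd, 37 °C; Caspase-Glo 3/7, 1 h RT; lumi read. Norm: DMSO = 0%, 10 uM staurosporine = 100%. Hill-fit AC50 from qHTS conc-response.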

[20] = Cellular Toxicity (caspase-3) Mesangial (AID 660); details: mesangial cells, normalized: DMSO 0%, 100 µM tamoxifen 100%; at 91.7 µM (top of the series);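 note: combined caspase 3 and 7 activity read by Caspase-Glo luminescence; cells exposed to compound for 16 h before the caspase read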
How it was run: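 Seed cells derived from normal human renal glomeruli, incubate 5 h, add compounds across concentrations and incubate 16 h at 37 °C. Caspase 3/7 activation is then quantified by luciferase light, with AC50 derived by Hill modeling.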

[21] = Cellular Toxicity (caspase-3) SK-N-SH (AID 661); details: SK-N-SH caspase-3 activation, qHTS; caspase-3 activation: at 91.7 µM (top of the series), DMSO as zero, staurosporine as full;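 note: cells exposed to compound for 16 hours; 0% = DMSO basal and 100% = 10 µM staurosporine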
How it was run: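 Cells were seeded and incubated 5 hr at 37 °C, dosed with compound over a concentration range for 16 hr, then given Caspase-Glo 3/7 reagent for 1 hr at room temperature before luminescence reading.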

[22] = Cellular Toxicity (caspase-3) H-4-II-E (AID 663); details: H-4-II-E rat hepatoma; Potency: caspase-3 activation; caspase-3 activation: at 92.2 µM (top of the series), scaled: DMSO 0%, 100 µM tamoxifen 100%;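 note: cells exposed to compound for 16 hr before readout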
How it was run: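 H-4-II-E rat hepatoma, 1500 cells/well, 5 hr settle at 37 °C; compound 16 hr, 37 °C, complete medium; Caspase-Glo 3/7, 20 min RT; luminescence. DMSO = 0%, 100 uM tamoxifen = 100%; Hill-equation AC50.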

[23] = Cellular Toxicity (caspase-3) Hek293 (AID 664); details: HEK293 caspase-3 activation, DMSO = 0%, 100 µM tamoxifen = 100%; at 92.2 µM (top of the series);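 note: cells exposed to compound for 16 h at 37 °C before readout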
How it was run: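 qHTS, HEK293 (human embryonic kidney), 16 h cpd exposure in complete medium. Caspase-3/7 activation = luminescence increase; normalized to DMSO/100 uM tamoxifen; Hill-fit AC50.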

Cc1cccc(O)c1C
inactive: Potency [1] > 92 µM | Potency [2] > 92 µM | Potency [3] > 92 µM | Potency [4] > 92 µM | Potency [5] > 92 µM | Potency [6] > 92 µM | Potency [7] | Potency [8] | Potency [9] | Potency [10] | Potency [11] | Potency [12] | Potency [13] | Potency [14] | Potency [15] | Potency [16] | Potency [17] | Potency [18] | outcome [19] | caspase-3 activation [20] -0.758% | caspase-3 activation [21] -0.783% | caspase-3 activation [22] 0.768% | caspase-3 activation [23] 0.349%
